In PubChem BioAssay AID1851 (National Center for Advancing Translational Sciences (NCATS), 2009):
The campaign covered roughly 16,000 compounds. About 5,700 (36%) were called active. Not shown: some 24% with an inconclusive outcome. The call rests on the fitted dose curve; in most records, active means well fitted curve in the direction sought with a large enough effect; inconclusive means small, poorly fitted or top-dose-only effect, or effect the other way; inactive means no such curve, though single readings can be large or run the other way. This is one part of the list.

Biological target: Cytochrome P450 1A2 (Homo sapiens) (UniProt P05177)
Sequence (P05177 whole entry, looked up): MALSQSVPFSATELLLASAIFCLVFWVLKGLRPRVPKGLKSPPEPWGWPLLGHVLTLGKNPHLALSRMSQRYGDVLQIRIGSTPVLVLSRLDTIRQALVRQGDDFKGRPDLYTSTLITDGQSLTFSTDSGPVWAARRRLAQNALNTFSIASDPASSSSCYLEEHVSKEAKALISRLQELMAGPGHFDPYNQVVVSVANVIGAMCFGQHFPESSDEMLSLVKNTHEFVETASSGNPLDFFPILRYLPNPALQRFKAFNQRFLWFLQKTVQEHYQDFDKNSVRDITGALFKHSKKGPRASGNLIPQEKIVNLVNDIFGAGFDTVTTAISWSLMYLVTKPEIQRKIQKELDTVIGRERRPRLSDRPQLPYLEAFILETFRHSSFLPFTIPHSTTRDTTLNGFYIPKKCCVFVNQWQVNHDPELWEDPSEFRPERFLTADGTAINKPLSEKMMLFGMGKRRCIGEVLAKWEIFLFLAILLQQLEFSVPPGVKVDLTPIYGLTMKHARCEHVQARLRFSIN
Assay: Cytochrome panel assay with activity outcomes
Conditions: recombinant CYP, pro-luciferin dealkylation, luminescence, p450-cyp1a2; series mostly up to 57.1 µM
On the % scale 0 is the no-effect control and ±100 the full control effect.

activity, negative = inhibition, inactive:
CO/N=C(/C)CCC(=O)OC[C@@H]1O[C@H](C#Cc2ccccc2)C=C[C@@H]1Oc1ccc(C)cc1 -10.1% [at 11.4 µM]
CC(C)(Oc1ccc(CCNC(=O)c2ccc(Cl)cc2)cc1)C(=O)O -6.81% [at 25.6 µM]
C/C(=N\[N+](C)(C)C)c1ccc(C)c(C)c1 -16.9% [at 2.29 µM]
COC(=O)[C@@H]1CC[C@H](C)[C@@H](c2ccc(C)cc2)N1C(=O)c1ccc(/C=N\OCC[C@@H]2C=C[C@H](OC(C)=O)[C@H](COC(C)=O)O2)cc1 -3.4% [at 11.4 µM]
O=C(O)Cc1cc(Cl)ccc1O -16.6% [at 11.4 µM]

AC50, active:
COc1ccc(NC(=O)COC(=O)c2c3c(nc4ccccc24)CCCC3)cc1 7.08 µM
Cc1nc2sc(C#N)c(N)c2c2c1CCCC2 2 µM
CC(C)(CO)Cc1cc(C(C)(C)C)c(O)c(C(C)(C)C)c1 25.1 µM
COc1ccc(/C=N/n2cnc3c([nH]c4ccc(Br)cc43)c2=O)cc1CN1CCOCC1 12.6 µM
CSc1nncc(-c2ccc(F)c(F)c2)n1 3.55 µM
CN1Cc2c(C(=O)OC(C)(C)C)ncn2-c2ccsc2C1=O 15.8 µM
O=[N+]([O-])c1cccc(/C=N/Nc2cc(Cl)nc(-c3ccccc3)n2)c1 1.26 µM
Cn1c(=O)n(C)c2cc(/C=N/n3cnnc3)ccc21 6.31 µM
CN(C)CC/C=C1\c2ccccc2COc2ccccc21 15.8 µM
O=C(Nc1cccc(-c2cnc3ccccc3n2)c1)c1ccc(Cl)cc1 1.12 µM
Cc1cc(=O)[nH]c(SCC(=O)Nc2nc3c(s2)CCCC3)n1 12.6 µM
O=C(COc1ccc(Cl)cc1Cl)N/N=C/CCc1ccccc1 1 µM
C/C(=N\NC(=O)c1ccc(Cl)cc1)c1ccc(Br)s1 1.26 µM
ON(CCc1ccncc1)Cc1ccccc1 1 µM
CCCN(C/C=C\I)[C@@H]1CCc2cccc(O)c2C1 2.51 µM
O=C(Nc1ccc(Nc2ccc3c(c2)C(=O)c2ccccc2C3=O)c2c1C(=O)c1ccccc1C2=O)c1ccccc1 1.58 µM
N#Cc1cccc(-c2cc(NCc3cccnc3)ncn2)c1 0.0398 µM
Cn1c(/C=N/NC(=O)c2ccccc2Br)nc2ccccc21 2.51 µM
CS(=O)(=O)Nc1cccc(-c2cc(NCc3cccs3)ncn2)c1 6.31 µM
FC(F)(F)c1ccccc1-c1ccc2ncnc(NCc3cccnc3)c2c1 1 µM
CCn1c(=O)[nH]c2ccccc2c1=O 1.78 µM
COc1cccc(Nc2ncc3ncc(=O)n(C4CC4)c3n2)c1 0.631 µM
COc1ccc(-c2nc3cnc(Oc4cccc(Cl)c4)nc3n(C[C@H]3CCCO3)c2=O)cc1 5.01 µM
O=C(Nc1nc(-c2ccccc2)cs1)c1cccc([N+](=O)[O-])c1 1.41 µM

AC50, inactive:
O=C(CCNC(=O)Cn1ccc2ccccc2c1=O)NCCCN1CCN(c2ccc(F)cc2)CC1
CC(C)Nc1nc(NC(C)(C)C)nc(Oc2ccc(=O)n(-c3ccccc3)n2)n1
CCC(C)[C@H](NC(=O)NC1CCN(Cc2ccccc2)CC1)C(=O)OC (stereo partly specified)
Cc1cc(Cl)ccc1OC(C)C(=O)Nc1ccc(S(=O)(=O)Nc2cnc3ccccc3n2)cc1 (stereo unspecified)
CC(C)(C)c1ccc(C(=O)N2CCC(C(=O)NCCC3=CCCCC3)CC2)cc1
CC(C)CN1CCC2(CC1)CCN(C(=O)c1csnn1)CC2
O=C(O)CC[C@@H](NC(=O)c1ccccc1C(=O)O)C(=O)O
CN(Cc1cnc2nc(N)nc(N)c2n1)c1ccc(C(=O)N[C@@H](CCC(=O)O)C(=O)O)cc1
Cc1nc2ccc(S(=O)(=O)NC(CC(C)C)C(=O)O)cc2s1 (stereo unspecified)
COc1ccc(CCNC(=O)CCN2C(=O)COc3ccc(C)cc32)cc1OC
CCc1ccc(NC(=O)C2CCN(S(=O)(=O)c3c(C)[nH]c(=O)[nH]c3=O)CC2)cc1
Cc1c(Cl)cccc1NC(=O)CCC(=O)NNC(=O)c1ccco1
CC(O)(CS(=O)(=O)Cc1ccc(Cl)cc1)C(=O)Nc1cccc(C(F)(F)F)c1 (stereo unspecified)
Cc1noc(C)c1C(=O)N1CCC[C@@]2(CCN(c3ncccn3)C2)C1
O=C(c1ccco1)N1CCC[C@@]2(CCN(Cc3nccs3)C2)C1
CC(C)(C)NC(=O)Cn1nnc(-c2ccccc2NC(=O)c2cnccn2)n1
CC(=O)OCC1=C(C(=O)O)N2C(=O)[C@@H](NC(=O)CSc3ccncc3)[C@@H]2SC1
C=CCN1C(=NC(=O)CC)SC2CS(=O)(=O)CC21 (stereo unspecified)
COc1ccccc1N1CCN(CCCCNS(=O)(=O)c2cccc3c(N(C)C)cccc23)CC1
CCOC(=O)c1cc(CC)sc1NC(=O)C(c1ccccc1)c1ccccc1
COCC(C)NCc1cccc(C)c1 (stereo unspecified)
COCC(=O)Nc1c(I)c(C(=O)NC[C@@H](O)CO)c(I)c(C(=O)N(C)C[C@@H](O)CO)c1I
Cn1sc(NC(=O)c2ccccc2Cl)nc1=O
CCc1cc2c(c(CC)n1)CCC(=O)N2Cc1ccc(-c2ccccc2-c2nn[nH]n2)cc1
COc1ccc(-n2c(=O)c(C)nc3cncnc32)cc1
Cc1ccc(C2/C(=C(/O)c3ccc(Cl)cc3)C(=O)C(=O)N2CC2CCCO2)o1 (stereo unspecified)
COc1ccc(Oc2ncc3nc(-c4cccc(C#N)c4)c(=O)n(Cc4cccc(OC)c4)c3n2)cc1
O=C(CN1C(=O)NC2(CCCCCC2)C1=O)N1CCN(S(=O)(=O)c2ccc(Cl)cc2)CC1
Cc1nc2ccc3nc(NC(=O)c4ccc(S(=O)(=O)N5CCOCC5)cc4)sc3c2s1
CCCc1nnc(NC(=O)CCC(=O)NCc2ccccc2OC)s1
COc1cccc(C2C3=C(CC(C)(C)CC3=O)OC(N)=C2[N+](=O)[O-])c1 (stereo unspecified)
CCOc1ccc(-c2nnn(CC(=O)Nc3cc(OC)ccc3OC)n2)cc1OCC
